# Reference: the supplement of paper PMC3334620
# In all, about 33,000 sequences were measured (“E-score (-0.5 to 0.5)”: median about -0.036, highest 2% from about 0.37 on). The list comes from a sample in which the highest values are over-represented; it also holds similar and randomly drawn sequences.
# Target: T1, Yer064c (UniProt P40041)
# T1 sequence: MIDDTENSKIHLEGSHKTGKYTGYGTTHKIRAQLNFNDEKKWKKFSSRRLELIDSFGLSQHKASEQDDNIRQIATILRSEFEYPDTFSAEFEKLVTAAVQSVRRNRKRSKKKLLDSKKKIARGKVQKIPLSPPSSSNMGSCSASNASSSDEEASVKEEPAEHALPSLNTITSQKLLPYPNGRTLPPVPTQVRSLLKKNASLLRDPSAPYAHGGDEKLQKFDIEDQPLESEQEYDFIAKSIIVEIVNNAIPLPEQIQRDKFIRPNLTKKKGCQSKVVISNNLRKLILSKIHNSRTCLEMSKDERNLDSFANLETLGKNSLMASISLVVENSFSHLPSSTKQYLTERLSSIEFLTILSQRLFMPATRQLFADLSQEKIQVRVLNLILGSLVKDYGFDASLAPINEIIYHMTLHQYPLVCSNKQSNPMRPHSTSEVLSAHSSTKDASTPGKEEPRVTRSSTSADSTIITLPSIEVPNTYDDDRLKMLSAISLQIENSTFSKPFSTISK
# Assay: PBM E-score (8-mer binding enrichment) (E-score (-0.5 to 0.5)); higher = stronger / more preferred TF binding
# Details: protein concentration: 200 nM; construct: GST-full length
# Outline: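 The E-score, a modified Wilcoxon-Mann-Whitney statistic, was computed by the Universal PBM Analysis Suite for every ungapped eight-base word pooled with its reverse complement. Scans behind it were normalised with masliner after bound GST-tagged yeast transcription factors were detected with fluorescent anti-GST. The proteins, at about 100-200 nM, had been applied to universal all-10-mer Agilent arrays made double-stranded by primer extension.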
row,Sequence,PBM E-score
1,TATAGTGA,0.134
2,ACCTTGAA,0.0165
3,CATTCAAA,-0.0755
4,CCGCACCA,0.017
5,CTTCATGC,-0.12
6,ACGGTATG,-0.0999
7,CAGTCAGC,0.406
8,CATTAGGA,0.0671
9,ATTCAGTG,0.214
10,AGCGAGTC,0.405
11,AGAATCCC,0.0788
12,TCTAGACA,0.128
13,TGTCAGAA,-0.00325
14,CCGGCATC,-0.251
15,AATCATTC,0.417
16,CCTGAGTC,0.461
17,AGAATCAC,0.374
18,GACTCCTC,0.419
19,AATCTTAT,0.207
20,ATTCATGC,0.137
21,CATCATGG,0.0236
22,CATGACGA,0.0513
23,TCGCTCCA,-0.0823
24,CCGACTTA,0.263
25,ACACATTG,0.0326

row,Sequence,PBM E-score
1,CATAGTCA,0.466
2,TAATATTA,0.207
3,GGGATTCA,0.147
4,CAACACAG,0.0802
5,CCGTACAG,-0.123
6,GACTAAAC,0.435
7,CATAGTCG,0.374
8,AGTCTCCC,0.382
9,CGAGTCCC,0.24
10,AGTGACGC,-0.182
11,AATCAGTC,0.368
12,AACCAGTA,-0.0555
13,GGCGCGAA,-0.0884
14,GCATATGA,0.14
15,AAGTCCCT,-0.127
16,CTTTAATC,0.29
17,GAGATTAA,0.245
18,CATTAGTA,0.257
19,AGCAAAAC,-0.0941
20,GAATAGCC,-0.0409
21,AACTCCCA,-0.184
22,GGACTCGA,0.118
23,CAATAGTC,0.409
24,CGATGTAC,-0.0701
25,CGGTAGAG,-0.118

row,Sequence,PBM E-score
1,CGTCTTAC,-0.141
2,CGTAATCA,0.42
3,CACGCAAG,-0.11
4,GATCCGCC,-0.041
5,CTAGAAAC,0.0516
6,ACCGCTCT,-0.114
7,ATTCATGG,0.224
8,CTGGCCGC,-0.163
9,ACCGAGTC,0.377
10,GAAGCGTA,-0.151
11,CGCCCGAC,-0.0703
12,GGAAGTCC,0.0559
13,GTCGTACA,0.19
14,TGGACTAA,0.348
15,AGCTACGG,-0.0957
16,GGAGTCTA,0.172
17,AGAAAATC,0.0604
18,AGGACTAT,0.31
19,CGTTGCGC,-0.22
20,ACTCATGC,0.378
21,CCGGAGTC,0.373
22,AGTCATGA,0.485
23,ACCAACTG,-0.097
24,AAGCTTAA,0.0226
25,AAAGAGTT,0.219

row,Sequence,PBM E-score
1,AAATCCCA,-0.203
2,AGCTACCA,0.0223
3,AGCCATTG,0.247
4,AGCTGACC,-0.078
5,ATGAATCA,0.48
6,ATTCGAAG,0.15
7,TACTAATA,-0.1
8,CCGCGATA,-0.0471
9,ACTCAGGC,0.331
10,AACGACTC,0.427
11,AACTCCGA,-0.0453
12,GGCTAGAA,0.00723
13,CAAGACTA,0.329
14,CTCAGTGA,0.235
15,CGCTCATC,0.0112
16,ATAGAGTA,0.134
17,CCTTAGTA,-0.0218
18,ACGAGAAT,-0.125
19,AACGACTA,0.393
20,CGGGCACA,-0.212
21,ACTCTTAT,0.241
22,AGGCCGCA,-0.226
23,AGTCTTCA,0.408
24,AGACTCTG,0.301
25,CTATCCGC,0.00533

row,Sequence,PBM E-score
1,CGTCACTA,0.0406
2,TCGAATAA,-0.00971
3,AGGAATCA,0.429
4,CGACTAGC,0.297
5,ATCGGAGC,-0.0582
6,GACTCTAA,0.381
7,GCTGAGTA,0.212
8,CTGATTGA,0.305
9,CTGCTAAA,-0.141
10,CAGTCAAA,0.254
11,GGGAAACC,-0.0566
12,GTAGTCGA,0.263
13,ATCTGGCA,-0.118
14,CCGACAGC,-0.394
15,CAGGAGTC,0.394
16,CAAACGAC,0.0734
17,GTAAGTAA,0.0006
18,GGGGTGGA,-0.205
19,CGTGAGTA,0.323
20,AGGCCTGC,-0.27
21,CACGTGTA,-0.0349
22,ACACATCG,0.158
23,ACGATCCG,-0.0916
24,GCCATGAC,0.307
25,ATCATGAT,0.378

row,Sequence,PBM E-score
1,ATGACCGC,-0.075
2,ACCCTGCC,-0.154
3,CGTACGTC,-0.241
4,ACTCATAT,0.368
5,GCCCCCAC,-0.265
6,AGTCAGTG,0.427
7,ACAATCTC,-0.108
8,AATACGCT,-0.136
9,GGTCGTAA,-0.0401
10,AGCAGAGC,-0.137
11,CTCATGAG,0.3
12,AAGACTCT,0.425
13,CGAGTCTC,0.307
14,TGATTGAA,0.333
15,ATAGCTGC,0.00331
16,GAAGTCAA,0.357
17,CTGTAGAC,0.0599
18,AGGACTAC,0.341
19,ACTAGTCA,0.456
20,CAGTAGTC,0.403
21,GAATGCTA,-0.277
22,TCAGCGAA,0.186
23,CAGGACTC,0.344
24,GGCCGTCA,-0.262
25,ACTGAGTA,0.28

row,Sequence,PBM E-score
1,CCACTCAG,0.0632
2,GGTCAGAA,-0.00031
3,GTATTGTA,-0.0603
4,AAAGGAAG,-0.0963
5,ACTCATGG,0.34
6,CGTCAATA,-0.192
7,AGGAGTCG,0.375
8,TTGTCAAA,0.0143
9,AGCTGACT,0.458
10,CAGTCACC,0.423
11,TGGCGCAA,-0.15
12,GAACTAAC,-0.0243
13,CATGAATA,0.178
14,ATGATTCA,0.49
15,GCGTTGCC,-0.252
16,TACCTGGA,0.0309
17,AGTGATAA,-0.0496
18,CACTAAGC,0.1
19,ACGACGAA,0.139
20,CACGACAC,-0.043
21,ACAAGACA,-0.114
22,CGAAGTCC,0.0182
